Compounds with a hit are over-represented: about 9.4% of the library has one in this group of screens.
HTT aggregate = qHTS Multiplex Assay to Identify Dual Action Probes in a Cell Model of Huntington: Aggregate Formation (GFP); PC12 HttQ103-GFP aggregates, Acumen cytometry, 40 h; Potency, µM (top dose mostly 46.1 µM), for inactives: at the top dose activity change, negative = inhibition, usual class: inhibitors; hit rate 1.1% among 220,000; AID 1688, 2009; also: potency is read from the fitted curve at half-maximal effect; % is scaled to controls: 0 for no effect and ±100 for the full control effect; nearly all actives have a fitted effect of over 60% in size
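Compounds (qHTS titration) were added to PC12 cells expressing an ecdysone-driven HTT exon 1 Q103–GFP fusion after induction with 100 nM tebufenozide. Aggregate formation was measured as GFP objects in cell lysates.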
ALDH1A1 inh = qHTS Assay for Inhibitors of Aldehyde Dehydrogenase 1 (ALDH1A1). AID 1030, 2008. Potency, µM (highest dose often 75.3 µM), inactives show top-dose activity, negative = inhibition, hits mostly inhibitors. Aldehyde dehydrogenase 1A1 (Homo sapiens), P00352. hit rate 7.3% among 220,000. Purified ALDH1A1, NADH fluorescence, propionaldehyde substrate; active = well fitted inhibition curve with a large enough effect, not every such curve was filed as active; inconclusive = small, poorly fitted or top-dose-only effect, or another doubt; inactive = no such curve, though single readings can be large or run the other way;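 also: potency is read from the fitted curve at half-maximal effect; plate controls were no enzyme wells and a reference inhibitor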
Target sequence (P00352 whole entry, looked up): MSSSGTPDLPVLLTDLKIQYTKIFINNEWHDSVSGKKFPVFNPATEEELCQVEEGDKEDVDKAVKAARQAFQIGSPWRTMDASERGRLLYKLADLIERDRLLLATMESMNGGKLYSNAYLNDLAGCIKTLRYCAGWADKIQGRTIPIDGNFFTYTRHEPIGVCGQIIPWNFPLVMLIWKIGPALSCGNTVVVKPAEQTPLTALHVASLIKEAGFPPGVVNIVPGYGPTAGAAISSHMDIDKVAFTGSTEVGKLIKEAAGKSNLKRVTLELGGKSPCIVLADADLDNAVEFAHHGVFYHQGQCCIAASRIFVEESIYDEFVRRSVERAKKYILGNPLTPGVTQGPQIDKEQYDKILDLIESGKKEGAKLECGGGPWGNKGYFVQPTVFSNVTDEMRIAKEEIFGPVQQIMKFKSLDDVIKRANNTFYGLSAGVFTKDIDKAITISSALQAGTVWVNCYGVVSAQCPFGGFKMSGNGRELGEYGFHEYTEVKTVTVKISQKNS
IMPase cell inh = qHTS Assay for Identifying the Cell-Membrane Permeable IMPase Inhibitors; inhibition (IP1 accumulation), % at 46.1 µM; Inositol monophosphatase 1 (Rattus norvegicus), P97697; CHO-M1 cells, IP1 accumulation, HTRF TR-FRET ratio; 120,000 tested, under 10 active; active = well fitted curve in the direction sought with a large enough effect in the signal ratio, not every such curve was filed as active; inconclusive = small, poorly fitted or top-dose-only effect, or a change in a side signal; inactive = no such curve, though single readings can be large or run the other way; the % refers to the signal ratio;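 also: cells stimulated with carbachol in lithium chloride buffer; plate controls were DMSO basal wells for no effect and reference inhibitor wells for full effect; higher means more IMPase inhibition seen as more IP1 and lower FRET ratio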
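Measured: the HTRF emission ratio (665/620 nm) plus the 620 nm donor channel, each fitted to the Hill equation to give AC50. Cells were CHO-M1 given compounds up to 46 uM and a 30 min carbachol stimulation at 37C.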
HTT cytoprotect = qHTS Multiplex Assay to Identify Dual Action Probes in a Cell Model of Huntington: Cytoprotection (ATP); PC12 HTT-Q103 induced, cytoprotection, ATP luminescence, 40 h; Potency, µM (doses to about 56.4 µM), for inactives: cytoprotection (ATP increase), actives largely listed as activators; hit rate 0.14% among 230,000; also: potency is read from the fitted curve at half-maximal effect; % of control where 0% means no effect; nearly all actives have a fitted effect of over 45% in size
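Compounds were screened for protection of PC12 cells against cell death after tebufenozide induction (100 nM final) of mutant Huntingtin exon 1 (Q103) fused to GFP.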
HPGD block = qHTS Assay for Inhibitors of HPGD (15-Hydroxyprostaglandin Dehydrogenase) | 15-hydroxyprostaglandin dehydrogenase [NAD(+)] (Homo sapiens), P15428 | Potency, µM, for inactives: at the top dose activity change, negative = inhibition, actives largely listed as inhibitors | purified HPGD, NADH fluorescence kinetic, PGE2 substrate | hit rate 4.3% among 150,000; active = well fitted inhibition curve with a large enough effect, not every such curve was filed as active; inconclusive = small, poorly fitted or top-dose-only effect, or another doubt; inactive = no such curve, though single readings can be large or run the other way; also: potency is read from the fitted curve at half-maximal effect; % is scaled to controls: 0 for no effect and ±100 for the full control effect
Target sequence (P15428 whole entry, looked up): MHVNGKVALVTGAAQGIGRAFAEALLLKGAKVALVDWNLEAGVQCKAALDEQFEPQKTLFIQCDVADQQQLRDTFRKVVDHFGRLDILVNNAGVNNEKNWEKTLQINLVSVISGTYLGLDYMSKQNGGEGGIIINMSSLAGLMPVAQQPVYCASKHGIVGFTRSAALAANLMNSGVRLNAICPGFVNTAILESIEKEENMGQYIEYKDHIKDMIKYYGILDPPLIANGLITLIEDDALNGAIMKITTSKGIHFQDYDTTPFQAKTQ
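20 nM HPGD preincubated 15 min at room temperature with compound in 50 mM Tris-HCl pH 8, 0.01% Tween 20. Started with 1 mM NAD+ and 30 uM prostaglandin E2; NADH fluorescence (360/450 nm) read 5 times over 30-s intervals, last minus first.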
IMPase Li cell = qHTS Assay for Identifying the Cell-Membrane Permeable IMPase Inhibitors: Potentiation with Lithium | CHO-M1 cells, IP1 TR-FRET (IP-One), carbachol + lithium | Potency, µM (doses to about 59.4 µM), for the others: at the top dose activity, negative = IMPase inhibition, most hits filed as inhibitors | AID 1457, 2008 | hit rate 0.35% among 210,000;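 also: IP1 builds up when IMPase is blocked and the TR-FRET signal falls; potency is read from the fitted curve at half-maximal effect; plate controls were basal vehicle for no effect and high inhibitor control for full effect; nearly all actives have a fitted effect of over 50% in size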
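CHO-M1, 2000 cells/well, 16–30 h culture; cpd + low Li+, 30 min 37C; lysis with d2-IP1/Eu-anti-IP1 Ab, 10 min RT; TR-FRET 665/620 ratio and 620 channel; AC50 via Hill.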
Starred values were filed as active, the others as inactive; ? = inconclusive; . = not tested or not shown; [ ] = remark or other dose. Unless noted, calls follow the shape of the dose curve; as a rule, active = well fitted curve in the direction sought with a large enough effect; inconclusive = small, poorly fitted or top-dose-only effect, or another doubt; inactive = no such curve, though single readings can be large; an effect the other way counts as inactive or inconclusive.

SMILES	HTT aggregate	ALDH1A1 inh	IMPase cell inh	HTT cytoprotect	HPGD block	IMPase Li cell
C[C@@H]1O[C@@H](OC2CC(O)C3(CO)C4C(CCC3(O)C2)C2(O)CCC(C3=CC(=O)OC3)C2(C)C[C@H]4O)[C@H](O)[C@H](O)[C@H]1O (stereo not given in full)	.	14.2%	.	-33.9%	-3.1%	.
C[C@@H]1Cc2c(Cl)cc(C(=O)N[C@@H](Cc3ccccc3)C(=O)O)c(O)c2C(=O)O1	.	?	.	-206.0%	?	?
Cc1nc2ccc(Cl)cn2c1P(=S)(N1CCOCC1)N1CCOCC1	-3.2%	10.4%	8.2	1.5%	-4.1%	2.1%[38.3 µM]
C1CCOC1	.	?	.	-23.0%	-3.5%	8.6%
COc1ccc(OC)c(-n2c(O)c(/C=C3\C(C)=Nc4ccccc43)c(=O)[nH]c2=O)c1	22.1%[9.22 µM]	.	.	0.3%[10 µM]	.	.
C[C@H](CN(C)C)C(C#N)(c1ccccc1)c1ccccc1	.	14.5%[13.5 µM]	.	13.3%[10 µM]	-5.7%	22.7%
O=C(O)c1cccc(Cl)c1	.	10.9%	.	-7.0%	-6.9%	-1.6%
CC1=NN(c2ccc(S(=O)(=O)O)cc2C)C(=[OH+])[C@H]1N=Nc1cc(S(=O)(=O)O)ccc1C(=O)O.O.[Cr]	.	?	.	9.0%[10 µM]	-15.9%	17.9%
CCOC(=O)c1ccc(N2C(=O)CC(N3CC=C(c4ccc(F)cc4)CC3)C2=O)cc1 (stereo not given)	20.3%	3.55µM*	2.5	-23.9%	28.2µM*	18.9%[38.3 µM]
CC[N+](CC)(CCNC(=O)C(=O)NCC[N+](CC)(CC)Cc1ccccc1Cl)Cc1ccccc1Cl	-8.3%	3.6%	13.5	?	-4.0%	28.5%
CCC1=C(C[C@H]2NCCc3cc(OC)c(OC)cc32)C[C@H]2c3ccccc3CCN2C1	.	15.8%[13.5 µM]	.	2.0%[10 µM]	-1.4%	-2.0%
CC1=C(O)C(=O)C=C2C1=CC=C1[C@]2(C)CC[C@@]2(C)C3C[C@](C)(C(=O)O)CC[C@@]3(C)CC[C@@]12C (stereo not given in full)	.	-5.8%	.	.	2µM*	30.8%
O=C1NC(=O)C(=Cc2ccc(Oc3ccc([N+](=O)[O-])cc3)cc2)C(=O)N1	-20.1%[9.22 µM]	?	.	-42.7%	.	3.0%
O=C1NC(=S)N(Cc2ccco2)C(=O)/C1=C\c1cccs1	-1.6%	17.8µM*	.	?	.	-0.9%
CCC(=NCc1cc(OC)cc(OC)c1)c1c(O)n(C)c(=O)n(C)c1=O	?	-4.9%	9.7	-35.9%	-19.7%	36.1%[38.3 µM]
NC(N)=Nc1ccc2[nH]c3c(c2c1)C[C@@]1(O)[C@H]2Cc4ccc(O)c5c4[C@@]1(CCN2CC1CC1)[C@H]3O5	.	1.58µM*	.	.	3.16µM*	38.2%
NC1=NC([S][Hg][c]2ccc(N)cc2)c2ncn([C@@H]3O[C@H](CO)[C@@H](O)[C@@H]3O)c2N1 (stereo not given in full)	.	0.1µM*	.	.	0.0501µM*	17.1%
Cc1cc(Cc2cc(C)c(N)cc2N)c(N)cc1N	.	?	.	-13.5%[10 µM]	-18.6%	8.6%
CC(=O)[C@@H]1CC[C@H]2[C@H]3CC[C@H]4C[C@@H](O)CC[C@]4(C)[C@@H]3CC[C@]12C	.	.	1.7	0.7%[1.9 µM]	.	.
CCC(=Nc1ccc(OC)cc1OC)c1c(O)n(C)c(=O)n(C)c1=O	?	?	6.1	-23.8%[0.074 µM]	35.5µM*	14.9%[38.3 µM]
N#CC(C#N)=Cc1cc(O)c(O)c(O)c1	-16.5%	28.2µM*	36.1	-25.5%	?	47.4%
O=C(O)c1cc[c]([Hg][Cl])cc1	.	5.46µM*	1.5	-41.5%[1.9 µM]	0.282µM*	6.5%
O=Cc1cn(Cc2cccc([N+](=O)[O-])c2)c2ccccc12	10.7%	3.98µM*	.	-16.3%[10 µM]	-17.3%	-0.4%
CC(C)(OOC(C)(C)c1ccccc1)c1ccccc1	.	7.2%	.	-8.0%	-10.2%	31.5%
CC(N)C(O)c1ccc(O)c(O)c1 (stereo not given)	.	0.9%	.	?	2.7%	-4.5%
SMILES	HTT aggregate	ALDH1A1 inh	IMPase cell inh	HTT cytoprotect	HPGD block	IMPase Li cell
Nc1ncnc2c1ncn2[C@@H]1O[C@H](COP(=O)(O)OP(=O)(O)OP(=O)(O)O)[C@H]2OC3(O[C@H]21)C([N+](=O)[O-])=CC(=[N+]([O-])[O-])C=C3[N+](=O)[O-] (stereo not given in full)	.	?	.	-20.4%	?	-5.3%
Cc1ccc(N2C(=O)NC(=O)/C(=C\c3ccc(N4CCOCC4)cc3)C2=O)cc1	-9.7%	11.2µM*	.	.	35.5µM*	-0.6%
CC(C)c1ccc(N2C(=O)NC(=O)/C(=C\c3cnc(-c4ccccc4)nc3)C2=O)cc1	-1.2%	7.08µM*	5.7	5.1%	25.1µM*	0.3%[38.3 µM]
CC(=O)Nc1cc(C(=O)N2CCC3(CC2)OCCO3)ccc1Sc1ccc(F)cc1	-9.7%	2.99µM*	.	-24.2%	.	-5.2%
Cc1cccc(CS(=O)(=O)Cc2ccc(C(=O)N3CCC4(CC3)OCCO4)o2)c1	11.5%	25.1µM*	22.6	0.5%	-3.2%	30.3%[38.3 µM]
COc1ccc(/C=C2/C(=O)NC(=O)N(c3ccccc3)C2=O)cc1CN1C(=O)c2ccccc2C1=O	-20.2%[9.22 µM]	.	.	5.6%[10 µM]	.	.
COc1ccc(/C=C2/C(=O)NC(=S)N(C3CC3)C2=O)cc1CN1C(=O)c2ccccc2C1=O	23.2%	20µM*	-6.1	27.4%[10 µM]	14.1µM*	4.9%
O=c1[nH]c(=O)n(-c2ccccc2)c(O)c1/C=C1/C(c2ccccc2)=Nc2ccccc21	-14.6%	?	.	-27.5%[10 µM]	25.1µM*	-13.1%
C[C@@]12CC[C@H]3[C@@H](CC[C@@H]4C[C@H](O)CC[C@]43C)[C@H]1CC[C@H]2O	.	.	3.0	-16.0%[1.9 µM]	.	.
Cn1ccnc1P(=S)(c1nccn1C)N1CCOCC1	6.7%	28.2µM*	1.7	3.1%	25.1µM*	-3.5%[38.3 µM]
Cc1cc(/C=C2/C(=O)NC(=O)N(Cc3ccco3)C2=O)c(C)n1-c1ccccc1	12.6%	8.91µM*	.	.	?	4.0%
CCOP(=O)(Cc1cc(C(=O)CC)c(C)o1)OCC	0.01µM*	.	.	.	.	.
O=C1NC(=O)N(CCC2=CCCCC2)C(=O)/C1=C\c1cccs1	29.8%	1.26µM*	.	-8.7%[10 µM]	0.316µM*	5.9%
Cc1cccc(N2C(=O)NC(=O)/C(=C/c3ccc(-c4ccc(C(=O)O)c(Cl)c4)o3)C2=O)c1	-25.5%	3.8%	.	-36.5%	.	-9.5%
O=C(O)CCn1cc(C=C2C(=O)NC(=S)NC2=O)c(-c2ccccc2)n1	3.7%	1.12µM*	.	4.0%	.	-2.6%

Assay outcomes (PubChem)
